Bioassay records deposited in PubChem BioAssay by several laboratories.
TIM10 inh – TIM10 yeast growth inhibition; S. cerevisiae TIM10 strain growth, BacTiter-Glo luminescence, 24 h; inhibition, % at 10 µM; 1.4% of 330,000 active;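 active means inhibition of 40% or more at the single tested concentration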;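 further: wild-type TIM10 isogenic control strain grown at permissive 25 °C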
SKKanGAS inh – inhibitors of SKKanGAS S. pyogenes growth in kanamycin (SK-promoter or general growth effect); 1.3% of 300,000 active; AID 1662; inhibition, % at 7.5 µM; BacTiter-Glo, 6 h;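 active means mean replicate score, as percent of positive control median, at least 50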;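 further: strain carries kanamycin resistance gene driven by streptokinase promoter and grows in 40 µg/ml kanamycin; loss of luminescence reflects streptokinase promoter inhibition or plain growth inhibition; 0% = median of DMSO wells and 100% = positive control at its reference dose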
PfHsp90 set2 – growth inhibition of yeast expressing Plasmodium Hsp90 | inhibition, % at 9.4 µM | S. cerevisiae expressing PfHsp90, BacTiter-Glo ATP, 48 h; yeast lacking PDR1 and PDR3 efflux regulators | 0.32% of 310,000 active;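 active means every replicate shows inhibition above about 80%, whatever the replicate mean, limit read from the data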;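 further: 0% = DMSO neutral controls and 100% = 20 µM radicicol positive controls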
tim23-1 inh – tim23-1 yeast growth inhibition; inhibition, % at 20 µM; S. cerevisiae tim23-1 growth, BacTiter-Glo luminescence, 24 h; 1.3% of 330,000 active; AID 463212;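 active means growth inhibition of the mutant yeast at or above 50%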;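 further: temperature-sensitive mutant grown at 25 °C; plate controls were DMSO-treated mutant yeast for no effect and medium wells lacking yeast for full effect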
tim10-1 inh – growth inhibitors of tim10-1 mutant yeast; S. cerevisiae tim10-1 ts strain growth, BacTiter-Glo, 24 h; inhibition, % at 20 µM; 2.2% of 330,000 active; AID 463190;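 active means inhibition of at least 40%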;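 further: mutant grown at 25 °C; 0% = DMSO wells with yeast and 100% = wells holding no yeast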
NALP1 inh – inhibitors of NALP1 inflammasome in yeast; S. cerevisiae NALP1/ASC/caspase-1 growth, X-gal OD620, 72 h; inhibition, % at 10 µM; 0.61% of 280,000 active; AID 2071; in the data active means inhibition mostly above about 24%, no sharp cut-off; inactive means mostly below about 32%
tim10-1 conf – tim10-1 yeast growth inhibition, confirmed | shares compounds with tim10-1 inh | S. cerevisiae tim10-1 ts strain growth, BacTiter-Glo, 24 h | inhibition, % at 20 µM | 56% of 7,400 active;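 active means inhibition of yeast growth at or above a set limit in either of two repeat tests at 20 µM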;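 further: tim10-1 mutant grown at permissive 25 °C to find synthetic lethal compounds; 0% = DMSO yeast wells and 100% = medium wells without yeast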
An asterisk follows results filed as active. Compounds with a hit are over-represented: about 4.8% of the library has one in this group of screens.

What do the screens show for `Brc1ccc(-c2csc3ncnc(-n4nnc5ccccc54)c23)cc1`?
TIM10 inh: 14; SKKanGAS inh: 6; PfHsp90 set2: -11; tim23-1 inh: 49; tim10-1 inh: 45*; NALP1 inh: 21; tim10-1 conf: 32*

Results for Cc1ccc(-c2nc(C#N)c(NCc3cccc4c3OCO4)o2)cc1 ?
TIM10 inh: 19; SKKanGAS inh: 0; PfHsp90 set2: -11; tim23-1 inh: 32; tim10-1 inh: 44*; NALP1 inh: 34; tim10-1 conf: 10

How did N#Cc1cc(C(=O)c2ccccc2OCC(=O)Nc2ccccc2Cl)cn(C2CCCCC2)c1=O do in these assays?
TIM10 inh: 8; SKKanGAS inh: 2; PfHsp90 set2: -22; tim23-1 inh: 26; tim10-1 inh: 43*; NALP1 inh: 21; tim10-1 conf: 18

How did Cc1ccc(N(CC(=O)NCc2ccccc2)C(=O)CCC(=O)Nc2ccccn2)c(C)c1 do in these assays?
TIM10 inh: 15; SKKanGAS inh: -5; PfHsp90 set2: 22; tim23-1 inh: 17; tim10-1 inh: 4; NALP1 inh: 7

What do the screens show for `CC(=O)Oc1cccc(Nc2ncnc3ccccc23)c1`?
TIM10 inh: 3; SKKanGAS inh: -3; PfHsp90 set2: -4; tim23-1 inh: 25; tim10-1 inh: 17; NALP1 inh: 2

How did COc1ccc(/C(N)=N/OC(=O)Oc2ccccc2)cc1OC do in these assays?
TIM10 inh: 8; SKKanGAS inh: 8; PfHsp90 set2: -7; tim23-1 inh: -14; tim10-1 inh: 9; NALP1 inh: -2

How did CCCn1c(=O)c2ccccc2n2c(SC(C)C(N)=O)nnc12 (stereo not drawn) do in these assays?
TIM10 inh: 3; SKKanGAS inh: -10; PfHsp90 set2: -46; tim23-1 inh: 24; tim10-1 inh: 6; NALP1 inh: 1

What do the screens show for `Cc1cc(NC(=O)c2ccc(Br)cc2)nc(C)n1`?
TIM10 inh: 4; SKKanGAS inh: -4; PfHsp90 set2: -20; tim23-1 inh: 4; tim10-1 inh: 20; NALP1 inh: 3

Results for CC1(C)CC(=O)C(CS(=O)(=O)c2ccccc2)=C(O)C1 ?
TIM10 inh: 4; SKKanGAS inh: -2; PfHsp90 set2: 3; tim23-1 inh: -2; tim10-1 inh: -2; NALP1 inh: 10

What do the screens show for `O=C(Nc1cccc(-c2cccc(F)c2)c1)C1CCN(C2CCOCC2)CC1`?
TIM10 inh: -24; SKKanGAS inh: -5; PfHsp90 set2: -11; tim23-1 inh: 12; tim10-1 inh: 43*; NALP1 inh: 16; tim10-1 conf: -54

Results for O=C(NCCCn1ccnc1)c1ccc(S(=O)(=O)N2CCCCCC2)cc1 ?
TIM10 inh: -13; SKKanGAS inh: -2; PfHsp90 set2: 7; tim23-1 inh: 9; tim10-1 inh: 2; NALP1 inh: 2

Results for O=C(c1ccc(Cl)cc1)c1ccc(CN2C(=O)c3ccccc3C2=O)o1 ?
TIM10 inh: 23; SKKanGAS inh: 6; PfHsp90 set2: -82; tim23-1 inh: 17; tim10-1 inh: 41*; NALP1 inh: -1; tim10-1 conf: 12

How did C=C1CCC[C@]2(C)C[C@H]3OC(=O)C(CNCCN(CC)CC)[C@H]3CC12 (stereo partly drawn) do in these assays?
TIM10 inh: 18; SKKanGAS inh: -3; PfHsp90 set2: -3; tim23-1 inh: 30; tim10-1 inh: 52*; NALP1 inh: 9; tim10-1 conf: 48*

Results for O=C(CN1C(=O)/C(=C\c2cccc(Br)c2)Oc2ccccc21)NCCCN1CCOCC1 ?
TIM10 inh: 21; SKKanGAS inh: -10; PfHsp90 set2: -4; tim23-1 inh: 32; tim10-1 inh: 44*; NALP1 inh: 8; tim10-1 conf: 26

How did Cc1cnn(-c2cc(Oc3ccccc3)ncn2)c1 do in these assays?
TIM10 inh: 14; SKKanGAS inh: 2; PfHsp90 set2: -32; tim23-1 inh: -9; tim10-1 inh: 49*; NALP1 inh: -9; tim10-1 conf: 26

Results for CC1CCc2nc(NC(=O)c3ccco3)sc2C1 (stereo not drawn) ?
TIM10 inh: 39; SKKanGAS inh: 7; PfHsp90 set2: 17; tim23-1 inh: 18; tim10-1 inh: 45*; NALP1 inh: -4; tim10-1 conf: 31*

How did O=S(=O)(N/N=C1\CCCc2ccccc21)c1ccccc1 do in these assays?
TIM10 inh: 18; PfHsp90 set2: 8; tim23-1 inh: 31; tim10-1 inh: 16

Results for Cc1ccc(S(=O)(=O)NC(=O)c2ccc(-c3ccc(-c4ccccc4)cc3)o2)c(C)c1 ?
TIM10 inh: -1; SKKanGAS inh: 25; tim23-1 inh: 10; tim10-1 inh: 43*; NALP1 inh: 17; tim10-1 conf: 33*

Results for COc1ccccc1N1CCN(C(=O)CCCN2C(=O)c3cccc4cccc(c34)C2=O)CC1 ?
TIM10 inh: 28; SKKanGAS inh: 2; PfHsp90 set2: -19; tim23-1 inh: 31; tim10-1 inh: 45*; NALP1 inh: 35; tim10-1 conf: 27

How did O=C(CCl)Nc1c(C(=O)Nc2ccc3c(c2)OCCO3)oc2ccccc12 do in these assays?
TIM10 inh: 39; SKKanGAS inh: 4; PfHsp90 set2: -2; tim23-1 inh: 48; tim10-1 inh: 42*; NALP1 inh: 0; tim10-1 conf: 21

Results for Cc1c2c(nc3ccccc13)CCC(C(C)(C)C)C2 (stereo not drawn) ?
TIM10 inh: 9; SKKanGAS inh: 32; PfHsp90 set2: 3; tim23-1 inh: 46; tim10-1 inh: 42*; NALP1 inh: 9; tim10-1 conf: 15

Results for CC(=O)N1N=C(c2cccc([N+](=O)[O-])c2)OC1c1cccc(Br)c1 (stereo not drawn) ?
TIM10 inh: 22; SKKanGAS inh: 8; PfHsp90 set2: 4; tim23-1 inh: 47; tim10-1 inh: 45*; NALP1 inh: 2; tim10-1 conf: 29

How did COc1cccc(C(=O)/C=C/c2ccc(OCC#N)c(OC)c2)c1 do in these assays?
TIM10 inh: 38; SKKanGAS inh: 0; PfHsp90 set2: -20; tim23-1 inh: 38; tim10-1 inh: 43*; NALP1 inh: 16; tim10-1 conf: 31

How did CCOc1ccc(C(=O)Nc2sc3c(c2C(=O)OC)CC(C)(C)NC3(C)C)cc1 do in these assays?
TIM10 inh: 39; SKKanGAS inh: -1; PfHsp90 set2: 20; tim23-1 inh: 42; tim10-1 inh: 35; NALP1 inh: 19

What do the screens show for `Cc1noc(C)c1C(=O)Nc1nc2ccc(S(C)(=O)=O)cc2s1`?
TIM10 inh: 12; SKKanGAS inh: 7; PfHsp90 set2: -49; tim23-1 inh: 28; tim10-1 inh: 16; NALP1 inh: -7

How did Cc1cc(C)n(S(=O)(=O)c2cc(Cl)ccc2Cl)n1 do in these assays?
TIM10 inh: -4; SKKanGAS inh: -14; PfHsp90 set2: 16; tim23-1 inh: 27; tim10-1 inh: 40*; NALP1 inh: -6; tim10-1 conf: 18
